Bioassay records: PubChem, National Center for Advancing Translational Sciences (NCATS)
The list is not random: actives were taken first. Their share in the collection is about 19%.
DT40 TDP1 CPT – growth inhibition of DT40 Tdp1-/-;hTDP1 cells with camptothecin (screen for TDP1 inhibitors); chicken DT40 Tdp1-/-;hTDP1 cells + 20 nM CPT, ATP luminescence, 48 h; Potency, µM (top dose mostly 46.2 µM), without a hit: at the top dose activity change, negative = growth inhibition, most hits filed as inhibitors; actives 12% (n = 420,000); further: potency means the concentration at half of the fitted maximal effect; on the % scale 0 is the no-effect control and ±100 the full control effect; nearly all actives have a fitted effect of over 55% in size
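Chicken DT40 Tdp1-/- cells complemented with human TDP1, 400 cells/well, exposed to compounds plus 20 nM camptothecin for at least 48 h at 37 C; viability read as ATP content by CellTiter-Glo luminescence.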
HepG2 tox – HepG2 cytotoxicity, counter-screen for TGF-b inhibitors | actives 0.76% (n = 410,000) | HepG2 CAGA-GFP viability, ATP luminescence, 18 h | Potency, µM (top dose mostly 46.1 µM), for inactives: at the top dose activity change, negative = cytotoxicity, hits mostly cytotoxic; further: potency means the concentration at half of the fitted maximal effect
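CellTiter-Glo luminescence gave cytotoxicity after 18 hours at 37 degrees C. The cells were HepG2 CAGA-GFP in 1% FBS DMEM, stimulated with 500 pg/mL TGF-beta after compound addition. %Activity was normalised to no-cell wells (complete cell-killing) and DMSO (no toxicity), and curves were fitted and classified.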
DT40 TDP1 no CPT – qHTS for Inhibitors of human tyrosyl-DNA phosphodiesterase 1 (TDP1): qHTS in cells in absence of CPT; DT40 Tdp1-/- hTDP1 cells, no CPT, ATP luminescence, 48 h; Potency, µM (titrated, usually from 46.2 µM), for inactives: at the highest dose activity change, negative = growth inhibition, hits mostly inhibitors; actives 15% (n = 420,000); further: potency means the concentration at half of the fitted maximal effect; on the % scale 0 is the no-effect control and ±100 the full control effect; nearly all actives have a fitted effect of over 55% in size
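No-CPT arm: Tdp1-/-;hTDP1 DT40 cells (400/well) plus compounds, incubated ≥48 hr at 37 °C. Readout CellTiter-Glo luminescence.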
IL-1B inflam inh – inhibitors of inflammasome signaling (IL-1 beta secretion) | THP-1 LPS/ATP IL-1B secretion, AlphaLISA, 16 h; hits give low values | activity change, % at 57.5 µM | actives 4.7% (n = 360,000) | AID 743279; in the data active means activity change below about -50%; inconclusive means mostly about -30% to -49%; further: on the % scale 0 is the no-effect control and ±100 the full control effect
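Secreted IL-1B measured by AlphaLISA bead assay after 16 h compound exposure of THP-1 cells; compounds (final up to 57.5 uM) added 1 h before LPS (250 ng/mL) and ATP (1.25 mM) stimulation; lower signal means less secretion.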
TGFb SMAD3 inh – TGF-b pathway inhibition. Potency, µM (titrated, usually from 46.1 µM), for inactives: top-dose activity, negative = inhibition, hits mostly inhibitors. actives 1.2% (n = 410,000). AID 588855. HepG2 CAGA-GFP TGF-b/SMAD3 reporter, GFP fluorescence, 18 h; TGF-beta stimulated, 500 pg/mL final; further: potency means the concentration at half of the fitted maximal effect; on the % scale 0 is the no-effect control and ±100 the full control effect; nearly all actives have a fitted effect of over 65% in size
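Inhibition was scored as loss of TGF-beta-induced (500 pg/mL final, 18 hours, 37 degrees C) GFP in HEPG2 cells carrying a CAGA-GFP reporter, in DMEM with 1% FBS. Well GFP was summed per cell; Activity was normalised to unstimulated and stimulated DMSO wells, then concentration-response fitting.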
ASM inhibitor – human S-ASM enzyme inhibition; P17405; placental ASM, HMU-PC fluorogenic substrate, 60 min; Potency, µM (top dose mostly 57.5 µM), for inactives: at the highest dose activity change, negative = inhibition, most hits filed as inhibitors; actives 0.006% (n = 340,000); further: potency means the concentration at half of the fitted maximal effect
Target sequence (P17405 47-631 limits assumed): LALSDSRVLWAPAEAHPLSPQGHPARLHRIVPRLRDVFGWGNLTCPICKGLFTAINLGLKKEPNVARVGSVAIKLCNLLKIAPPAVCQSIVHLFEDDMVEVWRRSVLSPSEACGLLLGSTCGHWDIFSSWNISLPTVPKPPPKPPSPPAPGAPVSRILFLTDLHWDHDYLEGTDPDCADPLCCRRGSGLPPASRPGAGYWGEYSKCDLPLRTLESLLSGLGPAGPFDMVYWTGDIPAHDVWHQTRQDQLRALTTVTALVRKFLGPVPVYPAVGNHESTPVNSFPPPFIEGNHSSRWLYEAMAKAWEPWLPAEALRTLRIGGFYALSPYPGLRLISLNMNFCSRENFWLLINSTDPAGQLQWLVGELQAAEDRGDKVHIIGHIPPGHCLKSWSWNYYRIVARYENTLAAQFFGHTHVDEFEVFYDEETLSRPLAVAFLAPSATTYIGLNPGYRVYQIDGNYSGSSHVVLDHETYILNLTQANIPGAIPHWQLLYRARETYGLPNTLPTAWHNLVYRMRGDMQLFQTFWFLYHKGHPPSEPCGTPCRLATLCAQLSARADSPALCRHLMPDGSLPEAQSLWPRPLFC
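Fluorogenic HMU-PC substrate (9 uM final) is turned over by placental ASM in 60 min at 37 C after a 10 min compound preincubation. Reaction ended by alkaline stop (pH 10), with fluorescence read at 386/447 nm.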
The depositor's hits bear a star; i = inactive; ? = inconclusive; . = no result given. Unless noted, the call rests on the fitted dose curve; in most records, active means well fitted curve in the direction sought with a large enough effect; inconclusive means small, poorly fitted or top-dose-only effect, or another doubt; inactive means no such curve, though single readings can be large; an effect the other way counts as inactive or inconclusive.

SMILES | DT40 TDP1 CPT | HepG2 tox | DT40 TDP1 no CPT | IL-1B inflam inh | TGFb SMAD3 inh | ASM inhibitor
CCC(=O)N1CCc2cc(Br)cc(S(=O)(=O)N3CCCCC3CC)c21 (stereo not given) | ? | 10% | 21µM* | 17 | 60% | -1%
CCCCC(=O)NNC(=S)NC(=O)c1ccc([N+](=O)[O-])cc1 | ? | -6% | 29µM* | 30 | 10% | -4%
COc1cc(NC(=O)c2ccccc2F)ccc1NC(=O)c1ccccc1Cl | -3% | -3% | -12% | -17 | -3% | -3%
OC(c1ccccc1)c1nc(-c2cncnc2)cs1 (stereo not given) | 9% | -2% | -10% | 12 | 3% | .
N=c1c2c(-c3ccccc3)c(-c3ccccc3)oc2ncn1CCCN1CCOCC1 | 21µM* | -58% | 18µM* | ? | -29% | 5%
Cc1[nH]c2ccccc2c1C(=O)COC(=O)c1ccccc1SCC(=O)N1CCCC1 | ? | 0% | 11µM* | . | -23% | .
CCOC(=O)c1c(NC(=O)CCS(=O)(=O)c2ccccc2)sc2c1CCN(C)C2 | 16µM* | -45% | 16µM* | 0 | ? | 103%
CCOC(=O)c1cn(Cc2cccc(Cl)c2)nn1 | 1% | 3% | -5% | -3 | -13% | 0%
CN(Cc1cccnc1)C(=O)c1ccc2nc(Cc3ccccc3F)oc2c1 | -27% | 4% | ? | -4 | -3% | 1%
Cc1ccc(-c2nnc(Nc3ccccc3)c3ccccc23)cc1S(=O)(=O)N1CCN(C)CC1 | ? | 1% | ? | . | -1% | .
Cc1ccccc1-c1nc(CN2CCC(C(=O)NCc3ccco3)CC2)c(C)o1 | ? | -33% | ? | -67* | 3% | 2%
CSC1=N/C(=C\c2ccc(Cl)cc2)C(=O)N1N(C)C | ? | -13% | 23µM* | . | ? | 10%
CCC1CN(C(=O)Nc2ccccc2C(F)(F)F)c2ccccc2O1 (stereo not given) | 6% | 0% | 2% | . | -2% | .
Cc1ccc2c(c1)C1CC(C)(O2)N(c2cccc(C(=O)NC3CCN(Cc4ccccc4)CC3)c2)C(=O)N1 (stereo not given) | ? | -12% | ? | -53* | -2% | 6%
O=C(CSc1n[nH]c(-c2ccccn2)n1)Nc1ccccc1 | 23µM* | -34% | ? | 178 | ? | 0%
CCOc1cc(/C=C/C(=O)c2ccc(O)cc2)ccc1OCC(=O)N(C)C | ? | -9% | ? | -103* | 12% | -3%
O=C(CN1CCN(S(=O)(=O)c2ccccc2F)CC1)Nc1ccnn1C1CCCC1 | ? | -20% | 21µM* | 16 | -20% | 2%
C#CCNC(=O)C[C@@H]1C[C@@]2(C(=O)OC)CC(C)(C)CC=C2N(CCc2ccc(OC)c(OC)c2)C1=O | ? | . | -25% | -3 | . | .
O=C(CSc1nc2ccccc2c2nc(-c3ccccc3)nn12)Nc1ccc(Br)cc1 | -19% | 4% | -21% | . | 0% | .
CN1CCN(CC(O)COc2ccccc2)CC1 (stereo not given) | 2% | 6% | -2% | 30 | 30% | -1%
O=C(NCCCn1ccnc1)c1cc(Cl)cc(Cl)c1 | 4% | -11% | -11% | -11 | 11% | 2%
COC(=O)C1CCN(Cc2ccc(OCCCN3CCN(c4ccc([N+](=O)[O-])cc4)CC3)cc2)CC1 | 7.3µM* | 9% | 10µM* | 1 | -11% | -11%
COc1ccc(NC(=O)CSc2nc3ccccc3n2Cc2cccc(OC)c2)cc1 | ? | -12% | ? | . | -10% | .
COc1ccc(CCNC(=O)C(=O)NCC2OCCN2S(=O)(=O)c2ccc3c(c2)OCCO3)cc1OC (stereo not given) | ? | 2% | ? | 3 | -4% | 2%
O=C1NC(c2ccccc2)=C(c2nc3ccccc3s2)C(c2ccc(F)cc2)N1 (stereo not given) | ? | -37% | ? | -75* | ? | -17%
SMILES | DT40 TDP1 CPT | HepG2 tox | DT40 TDP1 no CPT | IL-1B inflam inh | TGFb SMAD3 inh | ASM inhibitor
C[C@]12CCC3c4ccc(O)cc4CCC3C1CC(O)C2O (stereo not given in full) | 2% | . | 8% | . | . | .
O=c1oc2ccccc2n1CCn1c2ccccc2c2nc3ccccc3nc21 | 16µM* | -10% | 5.8µM* | -21 | 19% | 17%
CCCCOCCCNc1ncnc2c1[nH]c1ccccc12 | 2.1µM* | -38% | 2.3µM* | -95* | ? | -2%
Cc1cc(C)c(C(=O)/C=C/c2ccco2)c(=O)[nH]1 | 3% | 1% | -6% | ? | 6% | -3%
CSc1ncnc2c1ncn2CCCN1CCN(c2ncccn2)CC1 | -6% | -7% | ? | 34 | 2% | .
COc1ccccc1NC(=O)CN(c1ccc(C23CC4CC(CC(C4)C2)C3)cc1)S(C)(=O)=O | 13µM* | -4% | 15µM* | -2 | ? | -7%
Cc1c(F)cccc1Cn1cnc2c(cnn2C(C)(C)C)c1=O | . | -21% | . | . | -18% | .
Cc1cccc(NC(=O)Cn2nc(-c3cccs3)ccc2=O)c1C | 13% | 18% | -5% | -2 | 3% | 0%
COc1ccccc1N1CCN(CC(O)COc2c(OC)cccc2OC)CC1 (stereo not given) | 16µM* | -15% | ? | 33 | -1% | 0%
O=C1c2ccccc2C(=O)N1CC(O)COc1ccc(Br)cc1 (stereo not given) | -12% | -15% | -6% | 37 | -10% | -1%
COc1cccc(Nc2ccc(N3CCCCC3)cc2)c1OC | . | -32% | . | . | ? | 3%
O=C(CSc1nccc(=O)[nH]1)Nc1ccc(N2CCOCC2)cc1 | -5% | -14% | 1% | 0 | 10% | 5%
CCOC(=O)c1ccc(S(=O)(=O)NCCNCc2ccccc2)cc1 | ? | -15% | ? | -76* | -4% | 1%
COc1ccccc1C(=O)N1CCN(c2nc3cc(C)c(C)cc3cc2C#N)CC1 | 18µM* | -6% | 16µM* | -67* | ? | 197%
CCCN(C(=O)CCCSc1nc2ccccc2[nH]1)c1c(N)n(Cc2ccccc2)c(=O)[nH]c1=O | -8% | 24% | -11% | 35 | -7% | 3%
Cc1cc(OC(C)C(=O)Nc2ccccc2C(=O)N2CCCC2)ccc1Cl (stereo not given) | ? | -14% | ? | 0 | ? | 3%
CSc1ccc(CN(C)C(=O)CNC(=O)c2sc3ccccc3c2Cl)cc1 | -8% | 8% | ? | -7 | -3% | -13%
COc1ccc(-c2nc(-c3ccncc3)no2)c(OC)c1 | -28% | -1% | ? | -5 | 4% | -2%
CCCOC(=O)c1c(NC(=O)C(C)Sc2nc(-c3ccccc3)cc(C(F)(F)F)n2)sc(C(=O)N(C)C)c1C (stereo not given) | ? | -16% | 15µM* | . | ? | .
